Inconclusive results are not listed. Activity calls are given as the source filed them. The calls were made as follows, unless noted: active = hit-call score of the fitted dose curve at least 0.9, where 1 is the maximum; inactive = score below 0.9.
Key:
[1] = CCTE_Shafer_MEA_acute_spike_number: CCTE's Neural Acute Assay for Total Number of Spikes, Shafer Lab (AID 2284008)
How it was run: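 Read-out is the total spike count over 40 min, expressed as percent change from each well's own pre-treatment baseline and fitted in the loss direction against DMSO. Rat cortical neurons were exposed at 0.03-40 uM on DIV 13 or 15.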

[2] = CCTE_Shafer_MEA_acute_firing_rate_mean: CCTE's Neural Acute Assay for Mean Firing Rate, Shafer Lab (AID 2284009);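 also: analyzed for loss of signal so actives lower firing rate relative to DMSO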
How it was run: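 Percent change in well-mean firing rate was derived from extracellular spikes detected at 8x rms noise (300-5000 Hz band-pass) before and after a 40-min compound exposure. Cultures were primary rat cortical neurons, tested at 0.03-40 uM.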

[3] = CCTE_Shafer_MEA_acute_burst_number: CCTE's Neural Acute Assay for Single-Electrode Bursts, Shafer Lab (AID 2284013)
How it was run: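 Spontaneous network activity of primary rat cortical neurons was recorded extracellularly on microelectrode arrays at 37 C, with 40-min periods before and during exposure to 0.03-40 uM compound on DIV 13 or 15.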

[4] = CCTE_Shafer_MEA_acute_burst_duration_mean: CCTE's Neural Acute Assay for Mean Burst Duration, Shafer Lab (AID 2284014);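 also: hits are decreases in mean burst duration relative to DMSO controls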
How it was run: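 Read-out is the per-well percent change in mean burst duration (first to last spike within a single-electrode burst) between 40-min recordings before and after compound. Cultures were primary rat cortical neurons on MEAs, dosed at 0.03-40 uM on DIV 13 or 15.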

[5] = CCTE_Shafer_MEA_acute_per_burst_spike_number_mean: CCTE's Neural Acute Assay for Average Number of Spikes Per Burst, Shafer Lab (AID 2284015);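 also: hits are decreases in mean spikes per burst versus baseline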
How it was run: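 We recorded spontaneous network firing of rat cortical neurons for 40 min before and 40 min during exposure to compound at 0.03-40 uM, at 37 C. Spikes were detected adaptively at 8x rms noise, and the change in average spikes per burst was fitted against DMSO.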

[6] = CCTE_Shafer_MEA_acute_interburst_interval_mean: CCTE's Neural Acute Assay for Mean Interburst Interval, Shafer Lab (AID 2284016);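 also: percent change of mean interburst interval versus each well's own pre-dose baseline; curves fitted for decrease in interburst interval relative to DMSO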
How it was run: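 MEA recording of spontaneous network bursting in primary rat cortical cultures; mean interburst interval was compared before and after a 40-min compound exposure (0.03-40 uM) and expressed as percent change, relative to DMSO.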

[7] = CCTE_Shafer_MEA_acute_burst_percentage_mean: CCTE's Neural Acute Assay for Percentage of Spikes in a Burst, Shafer Lab (AID 2284017)
How it was run: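 Compounds were tested at 0.03-40 uM on primary rat cortical neuron networks grown over microelectrodes, with at least three wells per compound. Spontaneous firing was recorded for 40 min before and 40 min after dosing, and the change in burst percentage was computed per well.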

[8] = CCTE_Shafer_MEA_acute_burst_percentage_std: CCTE's Neural Acute Assay for Standard Deviation of Burst Percentage, Shafer Lab (AID 2284018);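 also: fitted in the negative direction so actives lower burst percentage SD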
How it was run: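 Value is percent change from baseline in the across-electrode SD of spikes-in-bursts percentage, wells with >/= 10 active electrodes. Acute 40-min exposure to 0.03-40 uM on DIV 13 or 15 rat cortical cultures, recorded at 37 C after 40-min baseline.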

[9] = CCTE_Shafer_MEA_acute_per_network_burst_spike_number_mean: CCTE's Neural Acute Assay for Average Number of Spikes in a Network Burst, Shafer Lab (AID 2284019)
How it was run: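 Read-out is mean spike count per network burst, taken as percent change between a 40-min pre-exposure and a 40-min post-exposure recording per well. Rat primary cortical neurons on MEAs at 37 C, DIV 13 or 15; compounds at 0.03-40 uM.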

[10] = CCTE_Shafer_MEA_acute_per_network_burst_spike_number_std: CCTE's Neural Acute Assay for Standard Deviation of Number of Spikes in a Network Burst, Shafer Lab (AID 2284020);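 also: fitted for decrease in spike-number SD versus DMSO so actives lower it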
How it was run: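 Spontaneous network activity of primary rat cortical neurons is recorded extracellularly before and after a 40-min compound exposure (0.03-40 uM) at 37 C. The endpoint is the well's percent change in burst spike-number SD.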

[11] = CCTE_Shafer_MEA_acute_per_network_burst_electrodes_number_mean: CCTE's Neural Acute Assay for Mean Number of Electrodes in a Network Burst, Shafer Lab (AID 2284021);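 also: curves fitted for decreases only so hits reduce electrodes per burst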
How it was run: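 Primary rat cortical networks, mwMEA, 37 C. 20 min stabilization, 40 min baseline, compound 0.03-40 uM, 40 min re-record. Wells need >=10 active electrodes; percent change per well, negative fitting direction.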

[12] = CCTE_Shafer_MEA_acute_cross_correlation_area: CCTE's Neural Acute Assay for Area of Cross Correlation, Shafer Lab (AID 2284024);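 also: area under pooled inter-electrode spike cross-correlation near zero lag as percent change from own baseline; curves fitted for loss of cross-correlation area so actives lower synchrony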
How it was run: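 Plates equilibrated 20 min at 37 C, then 40 min baseline was recorded, compound was added (0.03-40 uM), and a further 40 min was recorded. Wells needed ≥10 active electrodes (≥5 spikes/min) on exposure day.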

[13] = CCTE_Shafer_MEA_acute_synchrony_index: CCTE's Neural Acute Assay for Synchrony, Shafer Lab (AID 2284027);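 also: network synchrony index of spontaneous spiking in primary rat cortical neurons on MEAs; fitted for loss of signal so actives lower synchrony relative to DMSO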
How it was run: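 Primary rat cortical neurons on 48-well MEAs, dosed at 0.03–40 uM on DIV 13 or 15. Spikes are recorded for 40 min at 37C before and after exposure, and synchrony index (0–1) is expressed as percent change from baseline per well.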

[14] = CCTE_Shafer_MEA_dev_firing_rate_mean: CCTE's Neural Network Formation Assay for Mean Firing Rate, Shafer Lab (AID 2284031)
How it was run: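 Primary rat cortical neurons on 48-well MEA plates, exposed from plating day 0 with dosing renewed on DIV 5 and 9. Mean well firing rate over active electrodes, recorded days 5, 7, 9, 12, summarised as trapezoidal AUC.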

[15] = CCTE_Shafer_MEA_dev_per_burst_spike_percent: CCTE's Neural Network Formation Assay for Percent of Spikes in a Burst, Shafer Lab (AID 2284032)
How it was run: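 Rat primary cortical neurons on 16-electrode MEA wells, dosed from plating day 0 for 12 days with renewal on DIV 5 and 9; spikes-in-bursts percentage averaged over bursting electrodes, collapsed as AUC across days 5, 7, 9, 12; loss direction versus DMSO.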

[16] = CCTE_Shafer_MEA_dev_active_electrodes_number: CCTE's Neural Network Formation Assay for Number of Active Electrodes, Shafer Lab (AID 2284040; active = hit-call score of the fitted dose curve at least 0.9, where 1 is the maximum)
How it was run: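 Primary rat cortical neurons on 16-electrode MEA wells, exposed from day 0 through day 12 with compound renewed at DIV 5 and 9 feeds. Active electrodes (mean firing ≥5 spikes/min) counted at DIV 5, 7, 9, 12; trapezoidal AUC across days, loss-of-signal versus DMSO.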

[17] = CCTE_Shafer_MEA_dev_burst_rate: CCTE's Neural Network Formation Assay for Burst Rate, Shafer Lab (AID 2284042)
How it was run: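 Developmental network assay measuring how 12-day exposure of rat cortical neuron cultures alters bursting on extracellular MEA recordings. Values are AUC of well-mean burst rate across four recording days, relative to DMSO vehicle.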

[18] = CCTE_Shafer_MEA_dev_bursting_electrodes_number: CCTE's Neural Network Formation Assay for Number of Bursting Electrodes, Shafer Lab (AID 2284043; active = hit-call score of the fitted dose curve at least 0.9, where 1 is the maximum)
How it was run: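 Read-out is the per-well number of electrodes bursting at least once every 2 minutes, recorded on days 5, 7, 9 and 12 and collapsed by trapezoidal area under the curve. Cultures were primary rat cortical neurons on MEA plates, treated continuously from plating.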

[19] = CCTE_Shafer_MEA_dev_burst_duration_mean: CCTE's Neural Network Formation Assay for Mean Burst Duration, Shafer Lab (AID 2284045)
How it was run: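 Read-out: average first-to-last-spike interval within single-electrode bursts, averaged over bursting electrodes per well, then summarised as area under the curve across days 5, 7, 9 and 12. Developing rat cortical networks were exposed from day 0.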

[20] = CCTE_Shafer_MEA_dev_interburst_interval_mean: CCTE's Neural Network Formation Assay for Mean Interburst Interval, Shafer Lab (AID 2284046);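 also: well-mean interburst interval of bursting electrodes as AUC over four recording days; curve fitted for decrease in interburst interval relative to DMSO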
How it was run: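 Network formation assay in primary rat cortical cultures, exposed from DIV 0 to 12. Mean interburst interval per well, integrated as AUC over four recordings.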

Measured: outcome

O=C(O)CNCP(=O)(O)O
inactive: all assays above
